High-throughput results from PubChem.
NCOA2 inhibitor: inhibition of GAL4-SRC2 driven luciferase reporter, primary screen, SRC2 inhibitor project, cell-based, luminescence; actives 0.17% (n = 370,000); AID 651957, 2012; inhibition, % at 9 µM; HEK293 GAL4-SRC2 luciferase reporter;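 active means inhibition above the mean inhibition of all tested compounds plus 3 SD, set per campaign, cut at about 52% in these data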;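 further: 0% = DMSO treated cells and 100% = cells given Gossypol at 36 µM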
SRC3 inh: SRC3 coactivator transcriptional activity inhibitors, primary screen, cell-based, luminescence; Nuclear receptor coactivator 3 (Homo sapiens), Q9Y6Q9; actives 0.17% (n = 360,000); inhibition, % at 3.6 µM; AID 588352, 2011; HEK293 GAL4-SRC3 luciferase reporter;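 active means inhibition above a per-campaign cutoff, the mean of all compounds plus 3 SD, cut at about 60% in these data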;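 further: 0% = DMSO-treated cells and 100% = gossypol-treated cells at 36 µM; higher means less SRC3-driven luciferase light from the GAL4 reporter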
Target sequence (Q9Y6Q9 whole entry, looked up, the tested form may be a part): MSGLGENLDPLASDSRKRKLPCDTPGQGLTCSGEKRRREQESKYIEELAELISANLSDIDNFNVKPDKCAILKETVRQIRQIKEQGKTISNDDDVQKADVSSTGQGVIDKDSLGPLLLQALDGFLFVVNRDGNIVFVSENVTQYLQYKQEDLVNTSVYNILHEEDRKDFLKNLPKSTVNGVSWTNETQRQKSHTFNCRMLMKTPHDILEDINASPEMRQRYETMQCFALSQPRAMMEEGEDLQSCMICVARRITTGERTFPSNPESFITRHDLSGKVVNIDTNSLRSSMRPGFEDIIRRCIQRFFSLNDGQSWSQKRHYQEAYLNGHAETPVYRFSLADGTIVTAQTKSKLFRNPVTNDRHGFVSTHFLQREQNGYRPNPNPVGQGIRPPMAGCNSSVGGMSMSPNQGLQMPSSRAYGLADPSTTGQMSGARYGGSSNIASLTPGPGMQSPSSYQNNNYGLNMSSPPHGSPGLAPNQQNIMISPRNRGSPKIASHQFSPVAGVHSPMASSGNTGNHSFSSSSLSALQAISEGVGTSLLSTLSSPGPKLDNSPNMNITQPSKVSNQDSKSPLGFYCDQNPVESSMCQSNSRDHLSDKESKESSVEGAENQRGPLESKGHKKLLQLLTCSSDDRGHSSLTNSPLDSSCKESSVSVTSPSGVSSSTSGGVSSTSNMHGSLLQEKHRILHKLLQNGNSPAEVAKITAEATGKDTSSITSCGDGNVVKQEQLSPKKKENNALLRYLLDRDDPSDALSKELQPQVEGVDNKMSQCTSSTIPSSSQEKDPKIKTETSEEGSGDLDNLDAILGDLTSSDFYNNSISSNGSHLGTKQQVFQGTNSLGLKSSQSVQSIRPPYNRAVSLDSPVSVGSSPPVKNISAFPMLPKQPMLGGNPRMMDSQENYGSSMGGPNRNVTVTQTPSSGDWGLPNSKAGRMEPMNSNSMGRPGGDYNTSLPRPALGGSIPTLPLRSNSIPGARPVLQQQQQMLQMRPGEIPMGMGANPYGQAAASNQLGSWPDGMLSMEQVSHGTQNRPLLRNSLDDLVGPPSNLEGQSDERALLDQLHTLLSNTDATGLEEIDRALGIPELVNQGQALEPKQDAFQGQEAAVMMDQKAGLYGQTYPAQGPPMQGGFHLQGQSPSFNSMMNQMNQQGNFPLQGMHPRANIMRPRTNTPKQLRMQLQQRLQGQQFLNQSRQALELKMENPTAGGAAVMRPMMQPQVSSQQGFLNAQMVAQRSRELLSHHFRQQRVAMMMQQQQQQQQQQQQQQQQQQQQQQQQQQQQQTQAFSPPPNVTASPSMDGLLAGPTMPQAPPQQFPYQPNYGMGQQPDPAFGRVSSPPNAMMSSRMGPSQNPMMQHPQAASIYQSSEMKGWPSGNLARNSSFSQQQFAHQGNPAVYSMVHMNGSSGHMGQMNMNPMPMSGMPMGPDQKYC
COUP-TFII inh: NR2F2 transcriptional activity inhibitors, primary screen, cell-based, luciferase reporter, HEK293T, luminescence | COUP transcription factor 2 (Homo sapiens), P24468 | HEK293T NGFI-A luciferase reporter | inhibition, % at 8.6 µM | actives 0.7% (n = 370,000) | AID 686940, 2013;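 active means inhibition above a per-plate cutoff, mean inhibition of test wells between control levels plus 3 SD, cut at about 38% in these data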;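 further: cells cotransfected with COUP-TFII expression vector driving the NGFI-A reporter; 0% = median of COUP-TF2 test wells and 100% = reporter-only cells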
Gli-Sufu antag: Gli-Sufu pathway antagonists, primary screen, luciferase luminescence, Sufu-KO-LIGHT cells, uHTS; Sufu-KO-LIGHT fibroblasts, Gli luciferase reporter luminescence; inhibition, % at 5 µM; actives 0.74% (n = 340,000);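 active means inhibition above about 55%, limit read from the data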;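 further: 0% = DMSO-treated cells and 100% = wells with medium but no cells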
NR5A2 inv ag: LRH-1 (NR5A2) inverse agonists, primary screen, cell-based, luminescence, HEK293T, StAR-luciferase reporter | LRH-1 transfected, 24 h | Nuclear receptor subfamily 5 group A member 2 (Homo sapiens), O00482 | actives 0.13% (n = 360,000) | inhibition, % at 3.6 µM;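 active means inhibition above the mean inhibition of all tested compounds plus 3 SD, cut at about 73% in these data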;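 further: 0% = DMSO wells and 100% = reporter-only cells lacking LRH-1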
SRC1 inh: SRC1 coactivator transcriptional activity inhibitors, primary screen, cell-based, luminescence; HEK293 GAL4-SRC1 luciferase reporter; inhibition, % at 3.6 µM; actives 0.12% (n = 360,000);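 active means inhibition above the campaign mean plus 3 SD, with each screening campaign given its own cutoff, cut at about 60% in these data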;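 further: 0% = DMSO treated cells and 100% = gossypol at 36 µM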
Gal4-VP16 ctr: Gal4-VP16 luciferase reporter inhibitors, counter-screen for COUP-TFII antagonist project, cell-based, luminescence, HEK293. shares compounds with COUP-TFII inh. inhibition, % at 8.5 µM. actives 25% (n = 2,500). AID 687007, 2013; in the data active means inhibition above about 13%
NR2F2 inh conf: NR2F2 transcriptional activity inhibitors, confirmation, cell-based, luciferase reporter, HEK293, triplicate. shares compounds with COUP-TFII inh. HEK293 NGFI-A luciferase reporter, luminescence. inhibition, % at 8.5 µM. actives 45% (n = 2,500). AID 687008, 2013;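 active means mean inhibition over three repeats above a set limit taken from the earlier primary screen, cut at about 38% in these data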;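 further: 100% = cells given the luciferase reporter alone without the COUP-TF2 vector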
* = called active by the depositor; · = not tested or not shown. Hits are enriched below; roughly 1.3% of the tested compounds scored in any of these assays.

SMILES	NCOA2 inhibitor	SRC3 inh	COUP-TFII inh	Gli-Sufu antag	NR5A2 inv ag	SRC1 inh	Gal4-VP16 ctr	NR2F2 inh conf
O=C(CNC(=O)c1sc2ccccc2c1Cl)OCc1ccccc1	-3.9	4.5	9.5	-5.3	-39.0	-5.6	·	·
O=[N+]([O-])c1ccc(C[n+]2cccc3ccccc32)cc1	-9.4	4.2	-5.0	-0.1	12.1	2.1	·	·
O=S(=O)(c1ccc(CN2CCOCCOCCN(Cc3ccc(S(=O)(=O)C(F)(F)F)cc3)CCOCC2)cc1)C(F)(F)F	·	·	61.6*	·	·	·	6.7	18.6
N#Cc1cc(F)cc(OC[C@@H](O)CN2CCC(C(O)(c3ccccc3)c3ccccc3)CC2)c1	-9.4	·	-15.8	·	·	·	·	·
CC(=O)c1ccc2c(c1)N(Cc1ccccc1Cl)C(=O)C(C)S2 (stereo unspecified)	26.6	-19.0	84.3*	·	39.3	7.0	3.8	9.3
C=CS(=O)(=O)N(Cc1nnn(Cc2ccccc2)c1Br)[C@@H](CC(C)C)C(=O)OC	24.1	·	7.7	·	·	·	·	·
O=C1[C@@H](C2CCCCC2)[C@@H]2c3ccccc3C=NN2[C@@H]2c3ccccc3C=NN12	-6.5	·	16.0	·	·	·	·	·
O=C(CN1CCN(C(=O)CNC(=O)c2ccc(-c3ccccc3)cc2)CC1)Nc1ccccc1Cl	-24.1	3.2	50.4*	·	31.4	10.6	-8.3	21.1
NS(=O)(=O)c1ccc(CCNC(=O)CN2CCC(Cc3ccccc3)CC2)cc1	21.5	19.5	38.1*	25.1	16.6	17.3	-4.4	12.2
CCOC(=O)[C@@]12CN(C(=O)OC(C)(C)C)CC=C1N(Cc1ccc(OC)cc1)C(=O)[C@H]2CC(=O)NCC12CC3CC(CC(C3)C1)C2	1.2	·	9.8	·	·	·	·	·
C[C@@H]1CN(c2ccc(N3CCN(C(=O)OC(C)(C)C)C[C@H]3C)cc2C#N)CCN1Cc1ccccc1	19.5	·	24.8	·	·	·	·	·
CCC(=O)Nc1cccc(C2=NOC3(C2)C[C@@H](C(N)=O)N(C(=O)COc2ccc(Cl)cc2)C3)c1 (stereo partly specified)	10.1	3.2	14.2	-7.5	2.3	1.5	·	·
O=C(NCCc1ccccn1)c1ccc2c(c1)ncn2C1CCCCC1	-31.4	·	-26.6	·	·	·	·	·
O=[N+]([O-])c1ccc(CN2CCOCCOCCN(Cc3ccc([N+](=O)[O-])cc3)CCOCC2)cc1	·	4.8	·	23.0	35.1	9.9	·	·
O=C1NC[C@@H](c2ccccc2)OC(=O)[C@@H](Cc2ccc(F)cc2)CC/C=C/C[C@@H]1CC(=O)N(CCO)Cc1ccccc1	8.7	-16.6	11.9	6.1	-2.5	-3.4	·	·
COc1ccccc1-[n+]1c(C)cc(/C=C2\Sc3ccccc3N2C)cc1C	0.1	69.2*	81.9*	85.3*	84.2*	62.2*	-10.7	89.3*
COC(=O)c1ccc(-c2nc3cc(N)ccc3o2)cc1	42.0	-13.1	41.3*	3.8	29.1	-40.2	21.7*	-10.6
CCCCc1nnc(NC(=O)CSCc2cc(=O)n3c(C)csc3n2)s1	0.4	11.3	9.0	-2.9	-2.3	12.4	·	·
Cc1ccc(Oc2cc([N+](=O)[O-])cc3c2C(=O)Nc2ccccc2O3)cc1	2.5	26.1	38.0*	11.2	23.5	1.9	-9.2	12.0
CCOc1ccc(CCNC(=O)c2ccc(Oc3ccccc3)cc2)cc1OCC	·	·	23.8	·	·	·	·	·
O=C(NCCC1=CCCCC1)C1CCN(S(=O)(=O)c2ccccc2[N+](=O)[O-])CC1	-18.1	·	-3.3	·	·	·	·	·
COc1ccccc1C(=O)n1ccc2ccc(-c3ccc4ccn(Cc5ccccc5)c4c3)cc21	-8.1	·	-2.7	·	·	·	·	·
CCOC(=O)Cc1csc(NC(=O)/C=C/c2ccc(Cl)cc2)n1	-2.1	-11.0	44.2*	-14.9	-14.0	-1.4	-65.7	4.5
Cc1ccoc1C(=O)Nc1ccc(CC(=O)O)cc1	83.3*	16.0	76.2*	31.4	0.0	-17.8	69.8*	65.7*
COc1ccccc1C(=O)Nc1nc2ccccc2s1	86.5*	73.7*	90.8*	67.4*	66.1	70.7*	78.4*	96.8*
SMILES	NCOA2 inhibitor	SRC3 inh	COUP-TFII inh	Gli-Sufu antag	NR5A2 inv ag	SRC1 inh	Gal4-VP16 ctr	NR2F2 inh conf
CC1=CC(=O)C=C(C)C1=NOS(=O)(=O)c1ccccc1	-9.9	-7.7	-10.6	3.9	22.3	-5.8	·	·
COc1ccc2cc3c(N)nn(C(=O)Cc4c[nH]c5ccccc45)c3nc2c1	56.3*	51.1	41.6*	-9.1	55.1	79.0*	23.9*	21.2
CN(C(=O)c1cn(C)c2ccccc12)c1ccc(Oc2cccnc2)cc1	22.9	·	47.2*	·	·	·	-3.5	36.9
CCCCCC(=O)N1CC2(CC(c3cccc(NC(=O)COc4ccc(Cl)cc4)c3)=NO2)C[C@@H]1C(N)=O (stereo partly specified)	36.3	-4.2	41.9*	17.3	-8.2	-2.6	-10.6	12.7
CCCCN1C(=O)/C(=C/C=C2\Oc3ccccc3N2CC)SC1=S	3.9	-1.3	-7.2	6.5	1.0	10.8	·	·
COc1ccc(/C=C/c2nc3ccccc3c(=O)o2)cc1	77.1*	60.6	78.9*	70.8*	50.9	60.5	-24.3	0.7
CC1CCC2(CCC(=O)N2CCCO)CC1 (stereo unspecified)	-4.9	·	-7.4	·	·	·	·	·
CCN(CC)S(=O)(=O)c1cccc(NC(=O)COC(=O)c2[nH]c(C)c(C(C)=O)c2C)c1	21.4	41.2	62.5*	·	39.7	45.5	1.9	60.3*
CCOC(=O)c1cc2c(C)n(-c3ccc(C)cc3)c(C)c2ccc1=O	-11.9	-30.8	40.9*	-30.6	-20.1	-30.1	-137.2	-19.3
COc1ccc(OC)c(CCNC(=O)Cn2nc(C)c3c(C)n(-c4ccc(C)cc4)nc3c2=O)c1	7.2	29.9	67.2*	-1.6	52.3	23.1	4.7	73.0*
CCCCN(c1ccccc1)c1ncnc(N)c1[N+](=O)[O-]	57.0*	63.4*	51.6*	-16.0	24.3	60.9*	14.7*	30.7
COc1ccc(CCNC(=O)C2CCCN(Cc3nc(-c4ccccc4C)oc3C)C2)cc1OC (stereo unspecified)	-14.6	15.4	8.4	4.6	15.4	-2.3	·	·
